Experimental data reported in PubChem BioAssay AID1159580 (chemical genetic matrix, 2015).
The campaign covered roughly 5,500 compounds. About 2,000 (36%) were called active. Another 18% or so got no clear call; they are omitted. Rule as the data show it: active = normalized growth mostly below about 0.91 (no sharp cut-off); inconclusive = no clear call, values can overlap the other calls; inactive = mostly above about 0.92. The list shows a part of the results.

Assay: chemical genetic growth profiling, strain panel (AID 1159580);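 also: tested at 20 µM; growth read once vehicle control cultures reached saturation at 30 °C; 1 = growth at the plate median or of vehicle wells; lower values mean less growth of the strain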
Details: S. cerevisiae deletion strains, growth OD
[1] = locus YHR030C, strain SLT2, hits give low values

Measured: normalized growth

CC(=O)Nc1c(C)c(C)c(C)c(C)c1NC(C)=O
inactive: locus YAL013W, strain DEP1, hits give low values 1.01 | locus YBR229C, strain ROT2, hits give low values 1.01 | locus YDL101C, strain DUN1, hits give low values 1 | locus YDL134C, strain PPH21, hits give low values 1 | locus YDR150W, strain NUM1, hits give low values 0.989 | locus YEL061C, strain CIN8, hits give low values 1.02 | locus YGR078C, strain PAC10, hits give low values 0.994 | [1] 1.14 | locus YHR087W, strain rtc3, hits give low values 0.997 | locus YJR043C, strain POL32, hits give low values 1.01 | locus YJR075W, strain HOC1, hits give low values 0.988 | locus YLR039C, strain RIC1, hits give low values 1.04 | locus YLR058C, strain SHM2 (second series), hits give low values 1.02 | locus YLR085C, strain ARP6, hits give low values 1.07 | locus YLR262C, strain YPT6, hits give low values 1.02 | locus YML094W, strain GIM5, hits give low values 1.04 | locus YMR219W, strain ESC1, hits give low values 1.02 | locus YMR263W, strain SAP30, hits give low values 1.01 | locus YNL153C, strain GIM3, hits give low values 0.995 | locus YNL298W, strain CLA4 (second series), hits give low values 1.06 | locus YNL322C, strain KRE1, hits give low values 1.01 | locus YNR030W, strain Alg12, hits give low values 1.03 | locus YPL055C, strain LGE1, hits give low values 1.03 | locus YPR135W, strain CTF4, hits give low values 1.09
active: locus YPL241C, strain CIN2, hits give low values 1.15 [resistant]

CC(=O)Nc1c(I)c(NC(C)=O)c(I)c(C(=O)O)c1I
inactive: [1] 0.975 | locus YHR079C, strain IRE1, hits give low values 1 | locus YJL095W, strain BCK1, hits give low values 0.989 | locus YJR066W, strain TOR1, hits give low values 0.932 | locus YLR113W, strain HOG1, hits give low values 0.977 | locus YNL183C, strain NPR1, hits give low values 0.941 | locus YOR231W, strain MKK1, hits give low values 0.99 | locus YPL256C, strain CLN2, hits give low values 0.974
